KB-3-1 cytotox: kills parental KB-3-1 adenocarcinoma cells; KB-3-1 viability, CellTiter-Glo ATP luminescence, 72 h; Potency, µM (top dose mostly 46.1 µM), hits mostly cytotoxic; 400,000 compounds, 1.4% hits; AID 1347075; note: % is set by controls: 0 for no effect and ±100 for the full control effect; nearly all actives have a fitted effect of over 60% in size
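Viability of parental KB-3-1 cells, measured by CellTiter-Glo luminescence, followed a 72 h incubation at 37 °C with pinned compounds in phenol-red-free DMEM containing 10% FBS.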
HT1080 IDH1KD tx: HT-1080 IDH1 knockdown cell toxicity (counter line) | HT-1080 IDH1 knockdown viability, ATP luminescence, 48 h | Potency, µM (doses to about 46.1 µM), inactives show at the highest dose activity, negative = toxicity, most hits filed as cytotoxic | 360,000 compounds, 2% hits;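 note: 0% = DMSO wells and -100% = cell-free medium wells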
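Luminescent ATP read-out (CellTiter-Glo, 10 min at room temperature) after 48 h compound exposure at 37 °C gave viability of IDH1-knockdown HT-1080 cells. Activity was normalised to DMSO and cell-free wells, then fitted as concentration-response curves.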
SW480 rereplic: induces DNA re-replication in SW480 colon adenocarcinoma cells; SW480 DNA re-replication, Hoechst DNA content imaging, 48 h; Potency, µM (top dose mostly 46.1 µM), inactives show at the highest dose re-replication activation, actives largely listed as activators; 340,000 compounds, 1.8% hits; note: % of control where 0% means no effect; nearly all actives have a fitted effect of over 55% in size
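Per well, 250 cells were exposed to pinned compound for 48 hr. Nuclear DNA was visualised with Hoechst (40 min, 37 C) and total object intensity recorded by fluorescence scanning.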
HT1080-NT tox: kills 2HG-producing HT-1080-NT fibrosarcoma cells; HT-1080-NT fibrosarcoma viability, CellTiter-Glo ATP luminescence, 48 h; Potency, µM (doses to about 46.1 µM), without a hit: top-dose activity, negative = less viability, actives largely listed as cytotoxic; 360,000 compounds, 1.6% hits;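 note: NT is the 2HG producing partner of a matched IDH1 knockdown line; 0% = DMSO-treated cells and -100% = media-only wells without cells; nearly all actives have a fitted effect of over 55% in size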
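750 cells/well, RPMI + 5% FBS; 2 h settle, compound pin-transfer, 48 h at 37 degrees C. CellTiter-Glo 10 min RT, luminescence. Normalized to DMSO and media-only wells.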
MCF10A rereplic: induces DNA re-replication in MCF 10a normal breast cells. 350,000 compounds, 2.9% hits. AID 624296. MCF 10A DNA re-replication, Hoechst nuclear intensity, 48 h. Potency, µM (titrated, usually from 46.1 µM), inactives show at the top dose activity, positive = re-replication, most hits filed as activators; note: % of control where 0% means no effect; nearly all actives have a fitted effect of over 50% in size
KB-V1 cytotox: KB-V1 MDR subline cytotoxicity | 400,000 compounds, 3.4% hits | Potency, µM (top dose mostly 46.1 µM), usual class: cytotoxic | KB-V1 MDR cells viability, CellTiter-Glo, 72 h | AID 1347076; note: % is set by controls: 0 for no effect and ±100 for the full control effect; nearly all actives have a fitted effect of over 60% in size
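KB-V1 cells (P-gp-expressing MDR subline of KB-3-1) in phenol-red-free DMEM with 10% FBS were exposed to library compounds over a concentration series for 72 h at 37 degrees C. Viability read by CellTiter-Glo luminescence; concentration-effect curves fitted after normalization.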
* marks the source's active call; other numbers are inactive results; i = inactive; ? = inconclusive; / = not tested or not shown; [ ] = another dose, or the depositor's remark. Shown are actives, neighbours in structure and some others; about 7.9% of the full set was active somewhere. Calls come from the whole dose curve; as a rule, active = well fitted curve in the direction sought with a large enough effect; inconclusive = small, poorly fitted or top-dose-only effect, or another doubt; inactive = no such curve, though single readings can be large; an effect the other way counts as inactive or inconclusive. Potency is the fitted concentration of half-maximal effect.

SMILES	KB-3-1 cytotox	HT1080 IDH1KD tx	SW480 rereplic	HT1080-NT tox	MCF10A rereplic	KB-V1 cytotox
Cc1onc(-c2ccccc2Cl)c1C(=O)NC(=S)Nc1ccc(C(C)C)cc1	i	9%	-7%	18%	4%	i
Cc1nc2ccccn2c1C(=O)N/N=C/c1ccccc1	i	-2%	-3%	-1%	7%	i
CC(C(=O)N(C)C1CCS(=O)(=O)C1)N1C(=O)/C(=C/c2ccc(F)cc2)SC1=S (configuration not stated)	i	-21%	?	-9%	21%	i
CC(C)CC(c1nnnn1Cc1ccco1)N1CCN(c2cccc(Cl)c2)CC1 (configuration not stated)	10µM*	-22%	?	-20%	?	?
Cc1ccccc1-c1nc(CN2CCCC2c2ccc(F)cc2)c(C)o1 (configuration not stated)	i	2%	5%	-6%	15µM*	i
COc1cc2c(cc1OC)C1=C(C#N)CC/C(=N\S(=O)(=O)c3ccccc3)N1CC2	i	-4%	-7%	-1%	-4%	?
CCc1cnc2c(c1SCC(=O)NCc1ccccc1)c(=O)n(C)c(=O)n2C	i	/	/	/	/	i
Cc1ccc(C2=CC(=O)CC(C)(C)C2)cc1	i	2%	-6%	-6%	-3%	i
Cc1cc(NC(=O)CSCC(=O)Nc2ccccc2Oc2ccccc2)no1	?	-29%	-9%	-14%	21%	10µM*
Cc1cc2ccccc2cn1	i	/	/	/	/	i
CCc1cc2c(NCC(=O)O)ncnc2s1	i	8%	-4%	3%	-3%	i
O=C(CN(C1CCCCC1)S(=O)(=O)c1ccc(F)cc1)NCc1ccncc1	i	15%	-4%	3%	-11%	8.2µM*
O=C(CSc1nc(=O)n2cc(Cl)ccc2n1)Nc1cccc2ccccc12	?	-14%	24%	?	0%	26µM*
COc1ccc(OC)c(CNC(=O)NCc2noc3ccc(C)cc23)c1	i	/	/	/	/	i
CCc1nnc(NC(=O)CN2CCN(Cc3ccc(C)cc3)CC2)s1	i	0%	?	0%	0.92µM*	i
COc1ccc(CNC(=O)CNC(c2ccccc2)c2ccccc2)cc1OC	i	-2%	-3%	-6%	20%	8.2µM*
COc1cccc(C(=O)Nc2cccc(C(=O)NCC(C)C)c2)c1	i	0%	-4%	-4%	-7%	18µM*
COc1ccccc1C1CCN(c2cc(O)ccc2[N+](=O)[O-])CC1	i	?	-36%	?	16µM*	?
COC(=O)Cn1cc(/C=C/c2cc[n+](C)cc2)c2ccccc21	i	6%	-15%	2%	-2%	?
CC(=O)c1c(C)[nH]c(C(=O)NC2CCCCC2)c1C	i	2%	-5%[9.22 µM]	9%	-11%	i
C[C@]12CC[C@@H]3c4ccc(O)cc4CC[C@H]3[C@@H]1C[C@@H](O)[C@@H]2O	i	-13%	12%	7%	?	?
COc1ccc(-c2ccc3ncnc(NCc4ccc(C)o4)c3c2)cc1OC	i	/	/	/	/	?
CCCCCCCCN1C(=O)[C@H](CC(=O)NCCCCc2ccccc2)C[C@@]2(C(=O)OC)CC(C)(C)CC=C12	i	?	/	-13%	/	?
COc1ccc(-c2coc3cc4oc(=O)cc(C)c4cc23)cc1F	i	19%	?	11%	5.2µM*	?
COc1ccc(C(CNC(=O)c2cc3c(s2)CCC(C)C3)N2CCOCC2)cc1 (configuration not stated)	i	-11%	5%	0%	?	i
SMILES	KB-3-1 cytotox	HT1080 IDH1KD tx	SW480 rereplic	HT1080-NT tox	MCF10A rereplic	KB-V1 cytotox
c1csc(-c2nn3c(C4COc5ccccc5O4)nnc3s2)c1 (configuration not stated)	i	11%	3.7µM*	-4%	?	?
COc1ccccc1C(C)NCC(=O)c1c(C)[nH]c2ccccc12 (configuration not stated)	i	/	/	/	/	i
COc1ccc(S(=O)(=O)N2CCC(C(=O)c3ccc4c(c3)OCCO4)CC2)cc1	?	-26%	2%	-28%	-6%	i
N#C/C(=C(/O)c1ccc(F)cc1)c1nc2ccccc2s1	8.2µM*	-28%	-1%	-7%	?	?
COc1ccc(S(=O)(=O)N2CCc3ccccc32)cc1NC(C)=O	23µM*	?	?	9.2µM*	8.2µM*	?
CN(C)c1nccc(N(Cc2ccccc2)Cc2ccccc2)c1C#N	?	-2%[9.24 µM]	-3%	-18%	?	13µM*
CCc1cc2c(=O)[nH]c(-c3ccccn3)nc2s1	12µM*	?	6.5µM*	-20%	12µM*	?
Cc1cc(C)c(NC(=O)Cn2c(=O)n(-c3ccc(F)cc3)c(=O)c3c(C)c(C(=O)N(C)C)sc32)c(C)c1	i	/	/	/	/	i
CN(C)c1nc(C=C(C#N)C#N)c(Cl)n1-c1ccc(F)cc1	?	4.6µM*	7.3µM*	7.3µM*	?	?
Nc1nc(SCc2ccccc2)c2[nH]cnc2n1	i	-1%	57%	7%	1%	i
NS(=O)(=O)c1ccc(NC(=O)c2cc(-c3cc(Cl)ccc3O)n[nH]2)cc1	i	18µM*	2%	?	1%	i
CCc1ccc(NC(=O)CCNS(=O)(=O)c2ccc3c(c2)CCCC(=O)N3)cc1	i	/	/	/	/	i
COc1cccc(C(=O)NNC2=C(C(=O)C(F)(F)F)CCC2)c1	?	12µM*	?	?	13%	i
COc1cc(OC)c(OC)cc1CNCCSc1nnnn1-c1ccccc1	i	/	/	/	/	i
COC(=O)C1=C(C)N(C)C(C)=C(C(=O)OC)C1c1ccccc1C	i	-6%	-2%	-4%	-1%	i
COc1cccc(-c2cc(C(=O)Nc3cnn(Cc4ccc(Cl)cc4Cl)c3)no2)c1	i	/	/	/	/	i
CCc1nnc(NC(=O)c2nc(SCc3ccccc3F)ncc2Cl)s1	i	/	/	/	/	i
Cc1cc2oc(C(=O)NCc3ccccc3)cc(=O)c2cc1C	i	1%	8.2µM*	?	14%	i
